Measurements: article PMC7862700, “An all-to-all approach to the identification of sequence-specific readers for epigenetic DNA modifications on cytosine”

What was measured:
Experiment in all cases: DAPPL (digital affinity profiling via proximity ligation, sequencing); 10 mM Tris-HCl pH 7.5, 50 mM NaCl, 1 mM DTT, 4% glycerol, room temperature, 30 min; GST-TFs on glutathione beads, 16-mer random dsDNA library, 0.1% formaldehyde crosslink after washing; high values mean tight binding
Details in all cases: protein: recombinant; tags: N-terminal GST; dsDNA, one strand shown
ELK4 = target: T1, ELK4 (Homo sapiens, UniProt P28324-2 1-405)
T1 sequence: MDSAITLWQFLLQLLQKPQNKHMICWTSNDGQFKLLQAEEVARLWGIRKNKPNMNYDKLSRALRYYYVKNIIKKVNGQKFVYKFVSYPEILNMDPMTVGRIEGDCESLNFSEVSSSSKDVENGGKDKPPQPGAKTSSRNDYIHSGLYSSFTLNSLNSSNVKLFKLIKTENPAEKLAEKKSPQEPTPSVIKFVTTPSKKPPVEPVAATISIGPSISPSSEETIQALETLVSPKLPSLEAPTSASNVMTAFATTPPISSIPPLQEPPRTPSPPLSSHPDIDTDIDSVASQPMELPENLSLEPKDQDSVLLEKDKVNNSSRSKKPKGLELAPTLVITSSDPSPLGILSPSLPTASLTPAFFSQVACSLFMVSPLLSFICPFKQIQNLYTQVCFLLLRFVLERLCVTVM
How it was run: (§1)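 Each value of binding signal is a hexamer's read frequency for a factor divided by the same hexamer's frequency in the tag-only sample. Barcoded, bead-captured GST fusions of human transcription factors made in yeast were pooled with that sample and incubated with 200 nmole of a random double-stranded 16-mer DNA library in Tris/NaCl/DTT/glycerol buffer at room temperature for 30 min. Washing, 0.1% formaldehyde crosslinking, proximity ligation, PCR and Illumina NextSeq500 sequencing followed.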

ETV2 = target: T2, ETV2 (Homo sapiens, UniProt O00321 1-342)
T2 sequence: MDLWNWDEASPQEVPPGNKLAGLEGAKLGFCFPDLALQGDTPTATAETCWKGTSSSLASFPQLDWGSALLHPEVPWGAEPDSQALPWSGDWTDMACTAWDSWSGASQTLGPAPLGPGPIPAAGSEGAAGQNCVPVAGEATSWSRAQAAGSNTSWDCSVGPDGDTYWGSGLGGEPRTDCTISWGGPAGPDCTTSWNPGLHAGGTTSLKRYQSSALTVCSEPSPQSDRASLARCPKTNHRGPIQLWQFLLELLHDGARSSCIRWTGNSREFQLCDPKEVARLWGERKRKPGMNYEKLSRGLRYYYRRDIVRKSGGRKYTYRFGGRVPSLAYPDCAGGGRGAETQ
How it was run: as §1

ELF3 = target: T3, ELF3 (Homo sapiens, UniProt P78545 1-371)
T3 sequence: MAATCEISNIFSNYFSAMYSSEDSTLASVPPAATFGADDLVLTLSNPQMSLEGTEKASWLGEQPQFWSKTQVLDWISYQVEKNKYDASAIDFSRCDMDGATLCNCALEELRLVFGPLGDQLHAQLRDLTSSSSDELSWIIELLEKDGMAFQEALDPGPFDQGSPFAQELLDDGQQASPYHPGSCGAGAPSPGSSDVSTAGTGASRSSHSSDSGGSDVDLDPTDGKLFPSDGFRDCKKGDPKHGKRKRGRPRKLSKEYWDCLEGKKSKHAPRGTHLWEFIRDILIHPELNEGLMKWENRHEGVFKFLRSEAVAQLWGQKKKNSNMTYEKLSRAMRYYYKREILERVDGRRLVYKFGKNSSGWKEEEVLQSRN
How it was run: as §1

ETV7 = target: T4, ETV7 (Homo sapiens, UniProt Q9Y603 1-341)
T4 sequence: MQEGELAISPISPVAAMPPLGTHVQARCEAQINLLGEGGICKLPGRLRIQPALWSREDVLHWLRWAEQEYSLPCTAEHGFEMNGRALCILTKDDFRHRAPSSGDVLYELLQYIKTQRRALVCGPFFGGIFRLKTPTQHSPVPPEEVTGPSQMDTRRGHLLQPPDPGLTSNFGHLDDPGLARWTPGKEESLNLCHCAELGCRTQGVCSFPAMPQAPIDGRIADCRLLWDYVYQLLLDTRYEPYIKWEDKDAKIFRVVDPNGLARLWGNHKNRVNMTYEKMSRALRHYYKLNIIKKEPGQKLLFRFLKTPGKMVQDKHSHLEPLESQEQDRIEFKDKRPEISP
How it was run: as §1

ELF5 = target: T5, ELF5 (Homo sapiens, UniProt Q9UKW6-2 1-255)
T5 sequence: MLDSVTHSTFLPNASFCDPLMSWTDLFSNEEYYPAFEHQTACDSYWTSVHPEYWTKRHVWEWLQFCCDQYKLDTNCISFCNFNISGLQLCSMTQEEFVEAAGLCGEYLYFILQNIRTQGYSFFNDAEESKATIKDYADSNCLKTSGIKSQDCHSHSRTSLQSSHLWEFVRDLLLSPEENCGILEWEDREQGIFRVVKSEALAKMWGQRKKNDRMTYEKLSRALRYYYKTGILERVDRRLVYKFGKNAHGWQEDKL
How it was run: as §1

CRX = CRX (Homo sapiens, UniProt O43186 1-299)
Sequence of CRX (O43186 whole entry): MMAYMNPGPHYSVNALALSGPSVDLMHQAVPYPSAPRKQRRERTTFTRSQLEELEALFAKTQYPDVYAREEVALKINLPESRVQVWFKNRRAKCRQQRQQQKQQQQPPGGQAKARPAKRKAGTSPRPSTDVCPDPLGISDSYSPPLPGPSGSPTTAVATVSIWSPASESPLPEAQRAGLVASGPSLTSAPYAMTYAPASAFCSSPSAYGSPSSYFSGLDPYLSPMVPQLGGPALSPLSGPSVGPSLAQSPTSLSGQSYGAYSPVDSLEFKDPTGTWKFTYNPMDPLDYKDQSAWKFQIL
How it was run: as §1

Row | Sequence | binding signal (ELK4) | binding signal (ETV2) | binding signal (ELF3) | binding signal (ETV7) | binding signal (ELF5) | binding signal (CRX)
1 | GTACCC | 1.17 fold enrichment (6-mer frequency, TF over GST control) | 1.11 fold enrichment (6-mer frequency, TF over GST control) | 1.17 fold enrichment (6-mer frequency, TF over GST control) | 1.06 fold enrichment (6-mer frequency, TF over GST control) | 1.01 fold enrichment (6-mer frequency, TF over GST control) | 
2 | TACCCC | 1.19 fold enrichment (6-mer frequency, TF over GST control) | 1.19 fold enrichment (6-mer frequency, TF over GST control) | 1.04 fold enrichment (6-mer frequency, TF over GST control) | 1.1 fold enrichment (6-mer frequency, TF over GST control) | 1.12 fold enrichment (6-mer frequency, TF over GST control) | 1.03 fold enrichment (6-mer frequency, TF over GST control)
3 | AGTAAC |  | 1.05 fold enrichment (6-mer frequency, TF over GST control) |  |  | 1.09 fold enrichment (6-mer frequency, TF over GST control) | 
4 | CCCGGT | 1.13 fold enrichment (6-mer frequency, TF over GST control) |  | 1.06 fold enrichment (6-mer frequency, TF over GST control) | 1.01 fold enrichment (6-mer frequency, TF over GST control) | 1.05 fold enrichment (6-mer frequency, TF over GST control) | 
5 | AGTGGT | 1.1 fold enrichment (6-mer frequency, TF over GST control) |  | 1.01 fold enrichment (6-mer frequency, TF over GST control) | 1.14 fold enrichment (6-mer frequency, TF over GST control) | 1.14 fold enrichment (6-mer frequency, TF over GST control) | 
6 | AACGGA |  | 1.02 fold enrichment (6-mer frequency, TF over GST control) | 1.03 fold enrichment (6-mer frequency, TF over GST control) | 1.01 fold enrichment (6-mer frequency, TF over GST control) | 1.11 fold enrichment (6-mer frequency, TF over GST control) | 
7 | AGTGTA |  |  |  | 1.1 fold enrichment (6-mer frequency, TF over GST control) |  | 
8 | CGGATC |  | 1.03 fold enrichment (6-mer frequency, TF over GST control) |  |  | 1.05 fold enrichment (6-mer frequency, TF over GST control) | 1.21 fold enrichment (6-mer frequency, TF over GST control)
9 | ATAGCG |  |  | 1.11 fold enrichment (6-mer frequency, TF over GST control) |  |  | 
10 | GGTTAT |  | 1.09 fold enrichment (6-mer frequency, TF over GST control) |  | 1.12 fold enrichment (6-mer frequency, TF over GST control) | 1.1 fold enrichment (6-mer frequency, TF over GST control) | 1.04 fold enrichment (6-mer frequency, TF over GST control)
11 | GCTATC | 1.13 fold enrichment (6-mer frequency, TF over GST control) | 1.04 fold enrichment (6-mer frequency, TF over GST control) | 1.04 fold enrichment (6-mer frequency, TF over GST control) | 1.18 fold enrichment (6-mer frequency, TF over GST control) | 1.04 fold enrichment (6-mer frequency, TF over GST control) | 
12 | GTCCGC | 1.09 fold enrichment (6-mer frequency, TF over GST control) |  | 1.01 fold enrichment (6-mer frequency, TF over GST control) |  | 1.07 fold enrichment (6-mer frequency, TF over GST control) | 
13 | GTTGCG | 1.01 fold enrichment (6-mer frequency, TF over GST control) | 1.03 fold enrichment (6-mer frequency, TF over GST control) |  | 1.04 fold enrichment (6-mer frequency, TF over GST control) | 1.02 fold enrichment (6-mer frequency, TF over GST control) | 
14 | TGCCGG |  |  | 1.11 fold enrichment (6-mer frequency, TF over GST control) |  | 1.09 fold enrichment (6-mer frequency, TF over GST control) | 
15 | CAACCG |  | 1.08 fold enrichment (6-mer frequency, TF over GST control) | 1.08 fold enrichment (6-mer frequency, TF over GST control) |  |  | 
16 | TGGGTA | 1.02 fold enrichment (6-mer frequency, TF over GST control) | 1.14 fold enrichment (6-mer frequency, TF over GST control) | 1.1 fold enrichment (6-mer frequency, TF over GST control) | 1.01 fold enrichment (6-mer frequency, TF over GST control) |  | 
17 | GTTATA |  |  | 1.13 fold enrichment (6-mer frequency, TF over GST control) | 1.05 fold enrichment (6-mer frequency, TF over GST control) |  | 1.08 fold enrichment (6-mer frequency, TF over GST control)
18 | ACTGTA | 1.08 fold enrichment (6-mer frequency, TF over GST control) | 1.17 fold enrichment (6-mer frequency, TF over GST control) |  |  | 1.07 fold enrichment (6-mer frequency, TF over GST control) | 
19 | GCAACC |  |  |  | 1.01 fold enrichment (6-mer frequency, TF over GST control) | 1.02 fold enrichment (6-mer frequency, TF over GST control) | 
20 | GTAGTT | 1.1 fold enrichment (6-mer frequency, TF over GST control) | 1.04 fold enrichment (6-mer frequency, TF over GST control) | 1.09 fold enrichment (6-mer frequency, TF over GST control) | 1.03 fold enrichment (6-mer frequency, TF over GST control) | 1.07 fold enrichment (6-mer frequency, TF over GST control) | 
21 | CTATCA | 1.06 fold enrichment (6-mer frequency, TF over GST control) | 1.05 fold enrichment (6-mer frequency, TF over GST control) | 1.02 fold enrichment (6-mer frequency, TF over GST control) | 1.06 fold enrichment (6-mer frequency, TF over GST control) | 1.01 fold enrichment (6-mer frequency, TF over GST control) | 1.01 fold enrichment (6-mer frequency, TF over GST control)
22 | ATTGGC | 1.06 fold enrichment (6-mer frequency, TF over GST control) | 1.1 fold enrichment (6-mer frequency, TF over GST control) | 1.24 fold enrichment (6-mer frequency, TF over GST control) | 1.04 fold enrichment (6-mer frequency, TF over GST control) | 1.08 fold enrichment (6-mer frequency, TF over GST control) | 1.07 fold enrichment (6-mer frequency, TF over GST control)
23 | AGTGCC |  | 1.08 fold enrichment (6-mer frequency, TF over GST control) |  | 1.05 fold enrichment (6-mer frequency, TF over GST control) |  | 
24 | ACCGCA | 1.05 fold enrichment (6-mer frequency, TF over GST control) | 1.3 fold enrichment (6-mer frequency, TF over GST control) | 1.29 fold enrichment (6-mer frequency, TF over GST control) | 1.12 fold enrichment (6-mer frequency, TF over GST control) | 1.1 fold enrichment (6-mer frequency, TF over GST control) | 1.01 fold enrichment (6-mer frequency, TF over GST control)
25 | CATTGT | 1.17 fold enrichment (6-mer frequency, TF over GST control) | 1.11 fold enrichment (6-mer frequency, TF over GST control) | 1.02 fold enrichment (6-mer frequency, TF over GST control) | 1.11 fold enrichment (6-mer frequency, TF over GST control) | 1.1 fold enrichment (6-mer frequency, TF over GST control) | 
26 | GCCTGA | 1.07 fold enrichment (6-mer frequency, TF over GST control) | 1.03 fold enrichment (6-mer frequency, TF over GST control) |  |  | 1.05 fold enrichment (6-mer frequency, TF over GST control) | 
27 | CATACA | 1.06 fold enrichment (6-mer frequency, TF over GST control) | 1.1 fold enrichment (6-mer frequency, TF over GST control) |  | 1.1 fold enrichment (6-mer frequency, TF over GST control) |  | 
28 | GTTGTT | 1.33 fold enrichment (6-mer frequency, TF over GST control) |  | 1.13 fold enrichment (6-mer frequency, TF over GST control) | 1.25 fold enrichment (6-mer frequency, TF over GST control) | 1.19 fold enrichment (6-mer frequency, TF over GST control) | 
